This is part of a sample that, as a whole, favours compounds with a hit. Of some 83,000 tested, about 20% had one in any assay.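 In brief: 96-well plates, 48 h treatment, single concentration, percent growth endpoint.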 Values without a mark were called inactive. Activity calls are given as the source filed them. Rule for the calls: active = growth percent below 10; inactive = the rest.

Among the test systems are NCI-H23 lung; NCI-H226 lung; NCI-H322M lung; HOP-62 NSCLC; NCI-H460 lung; NCI-H522 lung; A549/ATCC NSCLC; 786-0 renal; COLO 205 colon; DU-145 prostate; K-562 leukemia; MALME-3M melanoma; MDA-MB-231 breast; SF-268 CNS; SF-295 CNS; SF-539 CNS; UACC-257 melanoma; RXF 393 renal; M14 melanoma.
Assay in all cases: NCI-60 one-dose screen, 48 h (100 = growth as untreated, 0 = no growth, -100 = all killed)
Holding throughout (details): 10 µM unless noted

Turning to `CCn1c(SCC(=O)Nc2cccc(C(=O)/C=C/c3ccccc3Cl)c2)nc2ccccc2c1=O`, the growth in the test on NCI-H23 lung is 69.5%; in the test with NCI-H226 lung, 81.9%; with NCI-H322M lung it was 90.5%; with HOP-62 NSCLC, 93.7%; in the test on NCI-H460 lung, 95.7%; in the test on NCI-H522 lung it was 85.3%. In addition, the growth in the test with A549/ATCC NSCLC is 78.6%; in the test on 786-0 renal, 95.6%; in the test with COLO 205 colon, 114%; in the test with DU-145 prostate it was 77.8%; in the test with K-562 leukemia, 53%; in the test on MALME-3M melanoma, 103%. Besides, the growth was 87.1% in the test with MDA-MB-231 breast; 88% with SF-268 CNS; 91.4% with SF-295 CNS; 90.4% in the test on SF-539 CNS; 110% in the test with UACC-257 melanoma.
On to `Cc1nn(-c2ccccc2)c2ncnc(N/N=C/c3ccccc3)c12`, for which the growth in the test on NCI-H23 lung was 97.3%; with NCI-H226 lung, 78.3%; with NCI-H322M lung it was 95%; with HOP-62 NSCLC, 116%; in the test on NCI-H460 lung it was 95.6%; in the test with NCI-H522 lung, 85.8%. For the same compound, the growth in the test on A549/ATCC NSCLC was 92.4%; in the test on 786-0 renal it was 84.6%; in the test with COLO 205 colon it was 104%; in the test on DU-145 prostate, 91.2%; in the test with K-562 leukemia, 78.5%; in the test on MDA-MB-231 breast, 109%. Also, the growth in the test on RXF 393 renal was 91.3%; with SF-268 CNS it was 91.7%; in the test with SF-295 CNS it was 108%; in the test on SF-539 CNS, 103%; with UACC-257 melanoma, 113%; in the test with M14 melanoma, 103%.
As for `O=C(CCn1c[n+](CC(=O)c2ccc(F)cc2)c2ccccc21)Nc1cccc2cccnc12`, the growth with NCI-H23 lung is 83.4%; in the test with NCI-H226 lung, 78.1%; in the test on NCI-H322M lung, 93.9%; in the test on HOP-62 NSCLC, 85.7%; with NCI-H460 lung it was 88.3%; with NCI-H522 lung it was 67.5%. Further, the growth is 102% in the test with A549/ATCC NSCLC; 102% in the test on 786-0 renal; 55.7% with COLO 205 colon; 96.6% with DU-145 prostate; 58.5% in the test on K-562 leukemia; 57.4% with MDA-MB-231 breast. For the same compound, the growth is 92.7% in the test with RXF 393 renal; 78.6% in the test with SF-268 CNS; 99.2% in the test on SF-295 CNS; 89.6% in the test with SF-539 CNS; 47.6% in the test with UACC-257 melanoma; 79.8% with M14 melanoma.
As to `COc1ccccc1-n1cc(C#N)c(N)c1C(=O)c1ccc(Br)cc1`, the growth was 87.8% with NCI-H23 lung; 94.4% in the test on NCI-H226 lung; 96.7% with NCI-H322M lung; 63.5% in the test on HOP-62 NSCLC; 79.7% with NCI-H460 lung; 48.7% with NCI-H522 lung. Moreover, the growth in the test with A549/ATCC NSCLC was 78.6%; in the test on 786-0 renal it was 91.9%; in the test on COLO 205 colon, 76.5%; with DU-145 prostate, 97.3%; in the test on K-562 leukemia, 20.1%; with MDA-MB-231 breast, 79.8%. Also, the growth is 85.8% in the test on RXF 393 renal; 89% in the test on SF-268 CNS; 45.5% in the test on SF-295 CNS; 82.7% in the test on SF-539 CNS; 72.5% with UACC-257 melanoma; 42.3% in the test with M14 melanoma.
On to `CC1(C)NCCC[C@]2(C)[C@H]3C/C(=N\O)C4[C@@H]5C[C@@](C)(CO)CC[C@]5(C)CC[C@@]4(C)[C@]3(C)CC[C@@H]12` (some centres not stated), for which the growth was 94.2% in the test with NCI-H23 lung; 94.3% in the test on NCI-H226 lung; 101% in the test on NCI-H322M lung; 111% with HOP-62 NSCLC; 100% in the test with NCI-H460 lung; 97.4% in the test on NCI-H522 lung. The growth in the test on A549/ATCC NSCLC is 95.3%; in the test with 786-0 renal it was 98.4%; in the test with COLO 205 colon it was 103%; with DU-145 prostate, 106%; in the test with K-562 leukemia, 80.7%; in the test on MDA-MB-231 breast, 93.7%. Moreover, the growth in the test on RXF 393 renal was 91.5%; with SF-268 CNS, 87.6%; in the test on SF-295 CNS, 100%; with SF-539 CNS it was 97.8%; in the test with UACC-257 melanoma, 102%; with M14 melanoma it was 101%.
As to `COc1ccccc1-n1cc(C#N)c(N)c1C(=O)c1ccc(C)cc1`, the growth in the test with NCI-H23 lung was 89.4%; in the test with NCI-H226 lung, 98.4%; in the test with NCI-H322M lung it was 90.8%; in the test on HOP-62 NSCLC, 77.7%; in the test with NCI-H460 lung, 101%; with NCI-H522 lung, 64%. Besides, the growth in the test with A549/ATCC NSCLC was 89.8%; in the test with 786-0 renal, 94.8%; with COLO 205 colon it was 95.6%; in the test on DU-145 prostate, 99.2%; in the test on K-562 leukemia, 28.4%; in the test on MDA-MB-231 breast, 90.9%. Besides, the growth in the test on RXF 393 renal is 76.6%; in the test on SF-268 CNS, 90.6%; with SF-295 CNS, 74.1%; in the test with SF-539 CNS it was 97%; with UACC-257 melanoma it was 78.3%; with M14 melanoma, 59.8%.
As to `C#C[C@]1(O)CC[C@H]2[C@@H]3CC=C4c5sc(-c6ccc7c(c6)OCO7)nc5CC[C@]4(C)[C@H]3CC[C@@]21C`, the growth with NCI-H23 lung was 6.36% (active); with NCI-H226 lung, 32.3%; in the test with NCI-H322M lung, 37.1%; in the test on HOP-62 NSCLC, 11.2%; in the test on NCI-H460 lung, -26.2% (active); with NCI-H522 lung it was 2.16% (active). The growth in the test on A549/ATCC NSCLC is 6.31% (active); in the test on 786-0 renal, -28.9% (active); in the test with COLO 205 colon it was 51.9%; in the test on DU-145 prostate, 20.1%; in the test with K-562 leukemia it was 32.6%; in the test with MDA-MB-231 breast it was 51.8%. The growth was -49.3% (active) in the test with RXF 393 renal; 51.7% in the test with SF-268 CNS; -47.7% (active) with SF-295 CNS; -36.6% (active) with SF-539 CNS; 17.7% in the test with UACC-257 melanoma; 6.34% (active) with M14 melanoma.
`Cc1ccc(S(=O)(=O)N(CC[C@@H]2C[C@H]2c2cc3ccccc3o2)S(=O)(=O)c2ccc(C)cc2)cc1`: the growth was 90.8% in the test with NCI-H23 lung; 79% in the test with NCI-H226 lung; 95.4% with NCI-H322M lung; 115% with HOP-62 NSCLC; 104% in the test with NCI-H460 lung; 85.3% in the test with NCI-H522 lung. For the same compound, the growth in the test on A549/ATCC NSCLC was 94.9%; in the test on 786-0 renal, 99.7%; in the test on COLO 205 colon, 115%; in the test with DU-145 prostate, 98.7%; in the test on K-562 leukemia, 83.1%; in the test with MDA-MB-231 breast, 83.6%. The growth in the test with RXF 393 renal is 103%; in the test with SF-268 CNS, 98.1%; with SF-295 CNS it was 101%; with SF-539 CNS it was 101%; in the test on UACC-257 melanoma, 84.9%.

Source of the values: PubChem BioAssay (NCI).
